# Sampled rows, rich in hits. Any-hit rate of the full collection: about 8.9%.
# IMPase inh: qHTS Assay for Identifying the Cell-Membrane Permeable IMPase Inhibitors; Inositol monophosphatase 1 (Rattus norvegicus), P97697; CHO-M1 cells, IP1 accumulation, HTRF TR-FRET ratio; inhibition (IP1 accumulation), % at 46.1 µM; 120,000 tested, under 10 active; AID 901, 2007; active means well fitted curve in the direction sought with a large enough effect in the signal ratio, not every such curve was filed as active; inconclusive means small, poorly fitted or top-dose-only effect, or a change in a side signal; inactive means no such curve, though single readings can be large or run the other way; the % refers to the signal ratio;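 further: cells stimulated with carbachol in lithium chloride buffer; plate controls were DMSO basal wells for no effect and reference inhibitor wells for full effect; higher means more IMPase inhibition seen as more IP1 and lower FRET ratio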
#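 CHO-M1, 2000 cells/well, cultured 16–30 h; cpd up to 46 uM; carbachol (50 uM solution, stimulation buffer w/ 50 mM LiCl, pH 7.4), 30 min 37C; IP-One TR-FRET, 10 min RT; Ex 320/Em 665, 620; Hill-fit AC50.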
# 12-hLO inh: qHTS Assay for Inhibitors of 12-hLO (12-human lipoxygenase) | 150,000 compounds, 0.12% hits | Potency, µM (series often up to 57.1 µM), for the others: at the highest dose activity change, negative = inhibition, hits mostly inhibitors | Polyunsaturated fatty acid lipoxygenase ALOX12 (Homo sapiens), P18054 | purified 12-hLO, xylenol orange hydroperoxide absorbance | AID 1452, 2008; further: potency means the concentration at half of the fitted maximal effect; nearly all actives have a fitted effect of over 55% in size
#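 Xylenol orange chromogenic assay: hydroperoxide from 12hLO oxidises Fe(II), giving red-shifted Fe(III)-XO absorbance. Conditions: 150 nM enzyme, 40 uM arachidonic acid, 25 mM Hepes pH 7.0, 0.01% Triton X-100, 30 min, room temperature.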
# IMPase Li cell: qHTS Assay for Identifying the Cell-Membrane Permeable IMPase Inhibitors: Potentiation with Lithium; AID 1457, 2008; Potency, µM (top dose mostly 59.4 µM), inactives show top-dose activity, negative = IMPase inhibition, usual class: inhibitors; CHO-M1 cells, IP1 TR-FRET (IP-One), carbachol + lithium; 210,000 compounds, 0.35% hits;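 further: IP1 builds up when IMPase is blocked and the TR-FRET signal falls; potency means the concentration at half of the fitted maximal effect; plate controls were basal vehicle for no effect and high inhibitor control for full effect; nearly all actives have a fitted effect of over 50% in size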
#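 Concentration–response in CHO-M1 cells, lithium-potentiated; 30 min at 37C. IP1 detected by competitive TR-FRET after 10 min lysis at RT. Hill-fitted AC50.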
# HPGD inh: qHTS Assay for Inhibitors of HPGD (15-Hydroxyprostaglandin Dehydrogenase); purified HPGD, NADH fluorescence kinetic, PGE2 substrate; Potency, µM, for the others: at the highest dose activity change, negative = inhibition, actives largely listed as inhibitors; 150,000 compounds, 4.3% hits; AID 894, 2007; active means well fitted inhibition curve with a large enough effect, not every such curve was filed as active; inconclusive means small, poorly fitted or top-dose-only effect, or another doubt; inactive means no such curve, though single readings can be large or run the other way; further: potency means the concentration at half of the fitted maximal effect
# Target sequence (P15428 whole entry, looked up): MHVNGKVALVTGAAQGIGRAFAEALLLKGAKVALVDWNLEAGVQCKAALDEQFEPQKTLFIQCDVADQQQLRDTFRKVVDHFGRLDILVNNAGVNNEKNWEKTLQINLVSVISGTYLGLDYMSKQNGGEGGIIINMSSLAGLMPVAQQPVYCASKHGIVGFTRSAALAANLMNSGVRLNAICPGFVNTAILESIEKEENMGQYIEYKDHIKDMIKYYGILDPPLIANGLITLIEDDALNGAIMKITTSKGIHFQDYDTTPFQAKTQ
#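 20 nM HPGD preincubated 15 min at room temperature with compound in 50 mM Tris-HCl pH 8, 0.01% Tween 20. Started with 1 mM NAD+ and 30 uM prostaglandin E2; NADH fluorescence (360/450 nm) read 5 times over 30-s intervals, last minus first.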
# ALDH1A1 block: qHTS Assay for Inhibitors of Aldehyde Dehydrogenase 1 (ALDH1A1) | 220,000 compounds, 7.3% hits | Purified ALDH1A1, NADH fluorescence, propionaldehyde substrate | Aldehyde dehydrogenase 1A1 (Homo sapiens), P00352 | Potency, µM (titrated, usually from 75.3 µM), for inactives: at the top dose activity, negative = inhibition, hits mostly inhibitors | AID 1030, 2008; active means well fitted inhibition curve with a large enough effect, not every such curve was filed as active; inconclusive means small, poorly fitted or top-dose-only effect, or another doubt; inactive means no such curve, though single readings can be large or run the other way;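 further: potency means the concentration at half of the fitted maximal effect; plate controls were no enzyme wells and a reference inhibitor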
# NPSR antagonist: qHTS Assay for Antagonists of the Neuropeptide S Receptor: cAMP Signal Transduction; Q6W5P4; CHO-NPSR cells, cAMP TR-FRET, antagonist mode; Potency, µM (top dose mostly 38.3 µM), for the others: at the top dose activity change, negative = inhibition, most hits filed as inhibitors; 220,000 compounds, 1% hits; further: potency means the concentration at half of the fitted maximal effect; nearly all actives have a fitted effect of over 50% in size
# Target sequence (Q6W5P4 whole entry, looked up): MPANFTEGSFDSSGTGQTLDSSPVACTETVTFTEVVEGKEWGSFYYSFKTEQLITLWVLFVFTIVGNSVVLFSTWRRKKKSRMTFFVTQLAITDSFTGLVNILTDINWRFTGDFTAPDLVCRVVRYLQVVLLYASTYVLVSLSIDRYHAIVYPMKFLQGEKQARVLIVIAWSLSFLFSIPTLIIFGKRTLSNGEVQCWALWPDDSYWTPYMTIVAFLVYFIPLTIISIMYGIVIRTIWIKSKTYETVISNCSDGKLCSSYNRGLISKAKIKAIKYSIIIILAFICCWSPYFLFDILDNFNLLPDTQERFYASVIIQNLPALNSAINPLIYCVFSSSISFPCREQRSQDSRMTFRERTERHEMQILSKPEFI
# * marks the source's active call; other numbers are inactive results; ? = inconclusive; / = no result shown; [ ] = remark or other dose. Unless noted, the call rests on the fitted dose curve; in most records, active means well fitted curve in the direction sought with a large enough effect; inconclusive means small, poorly fitted or top-dose-only effect, or another doubt; inactive means no such curve, though single readings can be large; an effect the other way counts as inactive or inconclusive. Unless noted, on the % scale 0 is the no-effect control and ±100 the full control effect.
SMILES,IMPase inh,12-hLO inh,IMPase Li cell,HPGD inh,ALDH1A1 block,NPSR antagonist
CCCNC(=O)c1ccc(S(N)(=O)=O)cc1,/,/,/,/,8.0%,-8.9%
O=C(NC1CCCCC1)C1CCCN(c2nnnn2-c2ccccc2)C1 (stereo unspecified),11.0,1.5%,10.7%[38.3 µM],-23.4%,10µM*,-3.7%[46.1 µM]
COc1ccc(C#CC2C=CC(OC(C)=O)C(COC(C)=O)O2)cc1 (stereo unspecified),/,/,/,/,0.2%[13.5 µM],/
CCOC(=O)c1c(C)cc(OC)cc1O,/,-1.5%,-8.8%,?,-12.7%,/
C/C(=N\NC(=O)COc1ccccc1-c1ccccc1)c1ccccn1,/,/,31.7%,/,2.51µM*,7.94µM*
Cc1ccc(SCc2noc(-c3c(C)noc3C)n2)cc1,/,/,/,/,/,-2.5%
CC(CCc1ccccc1)NC(=O)COC(=O)C1CCC(C(C)(C)C)CC1 (stereo unspecified),/,-1.0%,6.6%,-13.9%,?,6.7%
O=C1CN(CC(=O)Nc2cccc(Cl)c2Cl)c2ccccc2N1,/,/,11.0%,/,3.98µM*,-20.8%
COc1cccc(/C=N/Nc2ncnc3c2ncn3Cc2ccccc2)c1O,/,2.0%,20.3%,-16.2%,5.6%,7.0%
Cc1ccc(-c2csc(=S)n2CC(=O)OCC(=O)NCc2ccc(F)cc2)cc1,17.0,-16.9%,52.1%[38.3 µM],15.8µM*,12.6µM*,-12.7%[46.1 µM]
CCN(CC)S(=O)(=O)c1ccc(NC(=O)c2ccc(NS(C)(=O)=O)cc2)cc1,-8.6,-0.6%,14.2%[38.3 µM],-19.2%,?,-17.9%[46.1 µM]
CC1(C)CC(=O)C(N=Nc2cc(Cl)c(Cl)c(Cl)c2)=C(O)C1,-12.7,-6.8%,-3.3%[38.3 µM],-8.1%,5.01µM*,-3.6%[46.1 µM]
Cc1ccc(NC(=O)CN(C)C(=O)COc2c(Cl)cc(Cl)c3ccc(C)nc23)cc1,-8.6,-6.6%,4.7%,-8.0%,8.8%,-9.0%
Nc1cccnc1Sc1ccc([N+](=O)[O-])cn1,/,0.0%,-2.8%,10µM*,?,-5.5%
O=C(NP(=O)(N1CCOCC1)N1CCOCC1)C1=C(N2CCOCC2)/C(=C\c2ccccc2)CC1,/,/,3.7%,/,3.55µM*,10.3%
COc1ccc2c(c1)-c1nc(N)sc1CC2,/,/,-2.3%,/,?,-0.4%
O=S(=O)(Nc1ccc(S(=O)(=O)Nc2ccccc2)cc1)c1ccccc1,-2.0,6.1%,-4.9%[38.3 µM],-4.1%,?,-13.3%[46.1 µM]
COc1cccc(C2/C(=C(\O)c3ccc(OC)c(OC)c3)C(=O)C(=O)N2c2cc(C)on2)c1 (stereo unspecified),?,8.0%,10µM*,-11.8%,5.4%,9.2%[7.67 µM]
Cc1c(C(=O)Nc2ccc(F)c(F)c2)oc2ccc(S(=O)(=O)N3CCCCC3)cc12,1.8,4.0%,24.5%[38.3 µM],-29.6%,?,-8.8%[46.1 µM]
CCOC(=O)C1CCCN(C(=O)CN2C(=O)C(CC)Oc3ccc(C)cc32)C1 (stereo unspecified),8.3,3.9%,4.3%[38.3 µM],-2.6%,2.7%,-7.5%[46.1 µM]
CSc1ccccc1C(=O)C1CCCN(C(=O)c2cc(C(C)C)no2)C1 (stereo unspecified),/,/,-3.8%,/,17.8µM*,3.8%
CC(C)CC(NC(=O)OCC1c2ccccc2-c2ccccc21)C(=O)O (stereo unspecified),/,1.9%,1.4%,-8.9%,8.91µM*,/
COc1cc(C2=NOC(C(=O)NCc3ccc(F)cc3)C2)cc(OC)c1OC (stereo unspecified),1.3,0.4%,-14.8%[38.3 µM],-22.7%,31.6µM*,?
Cc1cccc(Nc2n[nH]c(C)c2[N+](=O)[O-])c1,/,-10.0%,-9.6%,11.2µM*,-0.4%,28.1%
CCC(=O)c1ccc(CCCCCC(=O)O)s1,-14.1,1.1%,?,-25.4%,10.1%,5.7%[46.1 µM]
